# Source: PubChem BioAssay (NCI)
# Compounds without any hit were thinned out: in the full panel of roughly 79,000, 15% have a hit. Unmarked numbers belong to inactive results. Calls of active or inactive are those of the source. Rule as the data show it: active = growth inhibition above about 70%; inactive = the rest.
# Test: NCI Yeast Anticancer Drug Screen. Data for the cln2 rad14 strain (AID 165);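 also: 0% = growth equal to vehicle treated cultures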
# Details: S. cerevisiae cln2 rad14 strain, at 50.0 µM, active compounds read high
# Procedure, shortened: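 Test compounds were added to cln2 rad14 yeast cultures; inhibition of growth was then determined by comparison with vehicle treatment.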
row,SMILES,growth inhibition
1,CC(=O)c1ccc(N=C2C=CC(=O)O2)cc1,-21.5%
2,COc1cc(Br)cc2nc(-c3cccs3)oc12,-24.6%
3,CC(C(O)c1ccc(Cl)cc1)C(O)(C(F)(F)F)C(F)(F)F (stereo not drawn),99% (active)
4,OC(NN=C1CCCC1)(C(F)(F)Cl)C(F)(F)Cl,-25.3%
5,c1ccc(OC23CC4CC(CC(C4)C2)C3)cc1,42.8%
6,CCCCC(=O)N/N=C/c1ccccc1OCC,-3.3%
7,CCOC(=O)CC(NC(=O)CC(N)C(=O)O)C(=O)OCC (stereo not drawn),-1.25%
8,CN(C)CCC(C(=O)NCc1ccccc1)C(=O)NCc1ccccc1,-17.4%
9,CCOc1ccc2nc(C)ccc2c1,9.85%
10,CCOc1ccc(-c2nc(-c3oc4ccccc4c(=O)c3OC(C)=O)cs2)cc1,-2.85%
11,Nc1cccc2c1C(=O)c1cccc(N)c1C2=O,-7.35%
12,O=[N+]([O-])c1ccc(Sc2c3ccccc3nc3cc(Cl)ccc23)cc1,9.3%
13,O=c1c(SCc2ccc(Cl)cc2)c(N2CCCCC2)cnn1-c1ccccc1,34%
14,Cc1ccc(S(=O)(=O)N/N=C(/c2ccccc2)c2ccsc2C)cc1,24.2%
15,NC1=NN(c2ccccc2)C(=O)C1C(=O)CCC(=O)Nc1cccc(Cl)c1 (stereo not drawn),18.2%
16,CC#CC#C/C=C1/C=CC2(CC=CO2)O1 (stereo not drawn),12.3%
17,NC(=O)C1CCCC1,14.1%
18,O/N=C1/C(=C/c2ccccc2)CCCC1C(NO)c1ccccc1 (stereo not drawn),28.1%
